# The list is not random: actives were taken first. Their share in the collection is about 2.7%.
# CHT block = inhibitors of human choline transporter CHT. High affinity choline transporter 1 (Homo sapiens), Q9GZV3. CHT-expressing cells, membrane potential dye, choline response; hits give low values. B-score at 10 µM. 310,000 compounds, 0.86% hits;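 active = B-score over 3 SD under the library average, and starting fluorescence ratio not unusually high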;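 also: choline stimulus applied at its EC90 after an EC20 pre-addition; B-score computed on integrated fluorescence ratio after choline addition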
# CHT allo act = CHT positive allosteric modulators, primary screen, cell-based, membrane potential dye, choline EC20; High affinity choline transporter 1 (Homo sapiens), Q9GZV3; CHT-expressing cells; hits give high values; LV-AA mutant CHT in HEK293 cells; B-score at 10 µM; 310,000 compounds, 0.49% hits; AID 488977, 2010;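 active = initial fluorescence not abnormally high and integrated response B-score, plate-corrected, over 3 SD above library mean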
# ANO1 activ = TMEM16A chloride channel activators or potentiators, primary screen, cell-based, HTS; Anoctamin-1 (Mus musculus), Q8BHY3; HEK293 TMEM16A/YFP-H148Q/I152L, iodide quench fluorescence; hits give low values; B-score at 10 µM; 340,000 compounds, 0.3% hits; AID 623877, 2012;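 active = fluorescence-ratio B-score plate-corrected deviation score at least 3 library SD below zero, with starting fluorescence score within 5 deviations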;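 also: channel opened by trigger with iodide after compound preincubation; score built on the fluorescence ratio of max minus min over baseline; more negative score means more quench and so TMEM16A activation or potentiation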
# IDE inh = human IDE inhibitors in live cells, primary screen, fluorescence polarization, HEK cells, FAbetaB substrate | Insulin-degrading enzyme (Homo sapiens), P14735 | FAbetaB cleavage | inhibition, % at 5.59 µM | 320,000 compounds, 0.41% hits | AID 434962, 2010;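 active = percent inhibition above the average of all tested compounds plus 3 SD, set per screening campaign, cut at about 16% in these data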;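 also: IDE supplied by intact live HEK cells; FP after avidin binding of uncleaved biotin substrate so inhibition keeps polarization high; 0% = DMSO wells and 100% = 60 µM reference IDE inhibitor Ii1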
# IDE act = human IDE activators in live cells, primary screen, fluorescence polarization, HEK cells, FAbeta-B substrate; 340,000 compounds, 0.073% hits; activation, % at 5.96 µM; FAbeta-B cleavage; 0% vehicle, 100% cell-free pure enzyme wells; Insulin-degrading enzyme (Homo sapiens), P14735;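 active = activation above the mean of all tested compounds plus 3 SD, set per screening campaign, cut at about 17% in these data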
# ANO1 block = TMEM16A chloride channel inhibitors, primary screen, cell-based, HTS; 310,000 compounds, 1.2% hits; AID 588511, 2011; HEK293 TMEM16A/YFP iodide influx fluorescence, ionomycin; Anoctamin-1 (Mus musculus), Q8BHY3; normalized B-score (activity score, 25-100; higher = stronger inhibition) at 10 µM;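 active = ratio plate-corrected score three or more library SD toward inhibition, starting fluorescence score within five deviations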;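 also: score derived from kinetic fluorescence span divided by baseline fluorescence per well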
# CHT inh conf = CHT inhibitors, confirmation, cell-based, membrane potential dye, duplicate; 2,400 compounds, 70% hits; CHT-expressing cells, choline membrane potential dye; LV-to-AA substituted CHT, HEK293 cells; shares compounds with CHT block; AID 493221, 2011; CHT activity remaining % of control (hits give low values), % at 10 µM;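 active = choline transporter activity left, mean of duplicates at 10 µM, below buffer-only control mean minus 3 SD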;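 also: depolarization triggered by choline at its EC90 following an EC20 pre-addition; 0% = hemicholinium-3 full block and 100% = buffer-only control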
# HEK293 CHT ctr = membrane potential effects in parental HEK293, counter-screen for CHT inhibitor project, cell-based, membrane potential dye. choline response; active = decrease or increase beyond buffer ±3SD. 2,400 compounds, 4% hits. membrane potential ratio readout (active if shifted either direction beyond buffer ±3SD; no single direction) at 10 µM. shares compounds with CHT block;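 also: parental cells lack the transporter so any hit is non-specific; ratio is peak minus trough fluorescence over baseline after EC90 choline challenge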
# The depositor's hits bear a star; i = inactive; · = not tested or not shown.
SMILES,CHT block,CHT allo act,ANO1 activ,IDE inh,IDE act,ANO1 block,CHT inh conf,HEK293 CHT ctr
CN(Cc1ccccc1)C(=O)COC(=O)COc1ccc(C#N)cc1,-5.3*,i,i,-2,4,i,65%*,i
Cc1cccc(C)c1NC(=O)[C@@]1(CC(=O)O)CC(/C=C/c2ccccc2)=NO1,i,i,i,·,-2,i,·,·
COc1ccc(CNc2ncc(-c3ccccc3)n2C)cc1,-5.5*,i,i,0,5,i,57%*,i
COc1ccc(NC(=O)CSCc2cc(=O)n3ccsc3n2)cc1,i,i,i,1,0,i,·,·
CCn1c(COc2ccc(=O)n(-c3ccccc3)n2)nnc1SCc1ccccc1,i,i,i,3,4,i,·,·
CN1CCN(C(CNC(=O)C(=O)Nc2ccc3c(c2)OCO3)c2ccc(F)cc2)CC1 (centres undefined),i,i,i,-4,1,i,·,·
O=[N+]([O-])c1cc([N+](=O)[O-])c2cccnc2c1Oc1ccccc1O,-7*,i,i,11,-3,i,45%*,i
CCCn1nc([N+](=O)[O-])c(C(C#N)c2nc3ccccc3o2)c(Cl)c1=O (centres undefined),-12*,i,i,-5,6,100*,16%*,i
O=C(CCCOc1ccccc1)N1CCN(C(=O)c2ccco2)CC1,i,i,i,3,1,i,·,·
Cc1nnc(SCc2ccccc2)[nH]c1=O,i,i,i,-4,8,i,·,·
O=C(NCC1COc2ccccc2O1)c1ccc(Br)s1 (centres undefined),i,i,i,1,-1,i,·,·
COc1ccc(-c2cc(=O)oc(-c3cccc(C)c3)n2)cc1,-14*,i,i,2,1,i,i,i
CC(C)CSC1=NSC2=NC(=O)/C(=C\c3cccs3)C(=N)N12,i,i,i,3,9,i,·,·
O=C(c1ccc(OC2CCN(CCc3ccccc3)CC2)cc1)N1CCC[C@H]1CO,·,·,i,·,3,·,·,·
Cc1nnc(NCc2cccc(Cl)c2)c2ccccc12,-10*,i,i,7,1,i,20%*,i
CCCc1cc(C(=O)Nc2cccc3ccccc23)n(C)n1,i,i,i,2,-3,i,·,·
CC1=C(C(=O)Nc2cccc(C(=O)NC3CCCC(C)C3C)c2)SCCO1 (centres undefined),-5.6*,i,i,-2,0,i,57%*,i
C=CCN(c1ccccc1)S(=O)(=O)c1cccc(C(=O)NCC(c2cccs2)N2CCOCC2)c1 (centres undefined),i,i,i,2,1,i,·,·
COc1ccc(CCNC(=O)Cc2ccc(NC3=NC4CS(=O)(=O)CC4S3)cc2)c(OC)c1 (centres undefined),i,i,i,11,-20,i,·,·
CC1CCCC(NC(=O)CN2CCN(S(=O)(=O)c3ccc(Br)s3)CC2)C1C (centres undefined),·,·,i,·,2,·,·,·
CC(=O)Nc1ccc2c(COC(=O)[C@@H](NS(=O)(=O)c3ccc(C)cc3)C(C)C)cc(=O)oc2c1,·,·,i,5,6,·,·,·
CN(C)CCn1c(=S)[nH]c2ccccc2c1=O,-7.9*,i,i,4,4,i,28%*,i
CCN(CC(=O)Nc1cc(Cl)ccc1Cl)C(=O)c1ccc(-n2cccn2)cc1,·,·,i,-2,-3,·,·,·
CCN(CC(=O)NCc1ccc(F)cc1)C(=O)c1ccc(C(=O)c2ccccc2)cc1,-5.7*,i,i,6,3,i,i,i
COc1cc2[nH]c(C(=O)N3CC(C)OC(C)C3)cc2c(OC)c1OC (centres undefined),i,i,i,-5,3,i,·,·
SMILES,CHT block,CHT allo act,ANO1 activ,IDE inh,IDE act,ANO1 block,CHT inh conf,HEK293 CHT ctr
COc1cccc(NC(=O)c2nc(S(C)(=O)=O)ncc2Cl)c1,-6.8*,i,i,0,3,i,36%*,i
CN1CCN(c2oc(Cc3cccc4ccccc34)nc2C#N)CC1,-7*,i,i,-2,4,i,62%*,i
O=C(C1CCCN(c2ncnc3c2nc2n3CCCCC2)C1)N1CCN(c2ccc(F)cc2)CC1 (centres undefined),-8*,i,i,3,-6,i,37%*,i
Cc1ccc(S(=O)(=O)NC(=O)COc2cc(C)ccc2C(C)C)cc1,-5.9*,i,i,3,0,i,50%*,i
CCN(C(=O)COC(=O)c1ccc([N+](=O)[O-])o1)C1CCCCC1,·,·,i,3,1,·,·,·
O=C(NCc1cn2ccsc2n1)c1cccs1,-5.1*,i,i,3,-1,i,i,i
CN(CC(=O)Nc1ccc(Cl)c(Cl)c1)C(=O)C1CCCC1,·,·,i,0,1,·,·,·
Nc1nc(Cl)nc2c1ncn2[C@@H]1O[C@H](CO)[C@@H](O)[C@H]1O,-5.8*,i,i,1,6,i,39%*,i
CC(=O)C1=C(O)C(=O)N(c2ccccn2)C1c1cccc(F)c1 (centres undefined),i,i,·,6,1,i,·,·
Cc1cccc(OCCCn2c(CCNC(=O)C(C)C)nc3ccccc32)c1,-5.1*,i,i,4,-1,i,i,i
